# Compound activity deposited in PubChem by National Center for Advancing Translational Sciences (NCATS).
# Tau FP inhib – tau fibrillization inhibition (FP). P10636. K18 P301L tau heparin fibrillization, Alexa594 FP, 6 h. Potency, µM (series often up to 57.7 µM), for the others: at the highest dose activity, negative = inhibition, actives largely listed as inhibitors. 280,000 compounds, 0.39% hits; note: nearly all actives have a fitted effect of over 55% in size
# Target sequence (P10636 561-689 P618L limits assumed): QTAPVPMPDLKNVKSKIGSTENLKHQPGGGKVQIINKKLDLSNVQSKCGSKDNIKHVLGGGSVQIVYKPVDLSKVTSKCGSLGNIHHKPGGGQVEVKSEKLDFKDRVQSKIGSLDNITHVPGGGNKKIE
#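 Steps: dispense K18 P301L tau (15 uM plus 0.24 uM Alexa 594 tracer, final) in pH 7 sodium acetate; add compound; add heparin (20 uM final); incubate 6 hr, 37 C; add ThT (30 uM final); after 1 hr ambient, read FP.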
# TRb-SRC2 inh – TRbeta-SRC2 interaction inhibition; 280,000 compounds, 0.065% hits; P10828; Potency, µM (doses to about 106 µM), inactives show top-dose activity change, negative = inhibition, actives largely listed as inhibitors; TRbeta-SRC2 peptide binding, fluorescence polarization; receptor liganded with 1 µM T3;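 note: plate controls were bound peptide for no effect and peptide without receptor for full effect; nearly all actives have a fitted effect of over 50% in size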
#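 Fluorescence polarization of 20 nM Texas Red SRC2 peptide with 0.6 uM human TRb ligand-binding domain, in Tris buffer with 1uM T3 and 5% DMSO. Incubated 5 hr ambient; normalized to unbound and bound controls.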
# Tau fluor cs – counter-screen for tau fibril formation inhibitors; tau K18 P301L Alexa594 fluorescence, heparin fibrillization; Potency, µM (highest dose often 57.7 µM), for inactives: at the highest dose activity change, negative = decrease; 280,000 compounds, 0.93% hits; AID 1463; note: nearly all actives have a fitted effect of over 55% in size
#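 Human K18 P301L tau (15 uM unlabeled plus 0.24 uM Alexa 594-labeled, final) in 100 mM sodium acetate pH 7 was mixed with compound and 20 uM heparin and incubated 6 hr at 37 C.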
# TexasRed fluor – alters Texas Red total fluorescence, flagging assay interference; Potency, µM (top dose mostly 106 µM), inactives show at the highest dose fluorescence change, negative = quenching; TRb/SRC2 Texas Red total fluorescence interference; 280,000 compounds, 0.29% hits; AID 1479; active = well fitted curve in either direction with a large enough effect; inconclusive = small, poorly fitted or top-dose-only effect
#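 Human TRb ligand-binding domain at 0.6 uM with 20 nM Texas Red SRC2 peptide in Tris buffer containing 1 uM T3 and 5% DMSO, incubated with compound 5 h at ambient temperature. Total fluorescence (555/632 nm) calculated as parallel + 2 × perpendicular.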
# RGS12 GoLoco inh – inhibitors of human Gai1-RGS12 GoLoco interaction (red fluorophore). P63096. Gai1:RGS12 GoLoco peptide FP, rhodamine, 10 min. Potency, µM (highest dose often 61.6 µM), for inactives: at the top dose activity, negative = inhibition, most hits filed as inhibitors. 230,000 compounds, 0.44% hits. AID 880; active = well fitted inhibition curve with a large enough effect, not every such curve was filed as active; inactive = no such curve, though single readings can be large or run the other way; note: nearly all actives have a fitted effect of over 30% in size
# Target sequence (P63096 whole entry, looked up): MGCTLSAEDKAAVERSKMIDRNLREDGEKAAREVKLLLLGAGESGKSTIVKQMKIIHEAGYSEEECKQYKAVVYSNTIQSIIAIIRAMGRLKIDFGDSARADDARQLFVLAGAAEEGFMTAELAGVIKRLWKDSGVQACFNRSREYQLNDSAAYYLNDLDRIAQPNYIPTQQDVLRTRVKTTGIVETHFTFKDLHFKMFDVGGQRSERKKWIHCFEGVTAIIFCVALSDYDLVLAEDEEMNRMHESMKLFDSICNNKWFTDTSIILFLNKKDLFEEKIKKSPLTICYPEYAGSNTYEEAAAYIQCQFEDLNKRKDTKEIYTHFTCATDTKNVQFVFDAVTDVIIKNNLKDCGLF
# Tau fibril ThT – inhibitors of human tau fibril formation, thioflavin T binding; Potency, µM (doses to about 57.4 µM), without a hit: at the top dose activity, negative = inhibition, usual class: inhibitors; recombinant tau K18 P301L (four-repeat tau fragment), heparin-induced fibrillization, ThT fluorescence; AID 1460; 270,000 compounds, 2.1% hits; P10636; note: nearly all actives have a fitted effect of over 55% in size
#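 Recombinant human tau K18 fragment […] carrying P301L, 15 uM unlabeled plus 0.24 uM Alexa 594-labeled, was fibrillized with 20 uM heparin in 100 mM sodium acetate pH 7 for 6 hr at 37 C; 30 uM ThT fluorescence read after 1 hr.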
# The depositor's hits bear a star; ? = inconclusive; / = no result given; ! = a repeat was not active; [ ] = another dose, or the depositor's remark. Most compounds without a hit are left out; they make up all but 3.1% or so of the library. Unless noted, calls come from the whole dose curve; as a rule, active = well fitted curve in the direction sought with a large enough effect; inconclusive = small, poorly fitted or top-dose-only effect, or another doubt; inactive = no such curve, though single readings can be large; an effect the other way counts as inactive or inconclusive. Unless noted, % is set by controls: 0 for no effect and ±100 for the full control effect; potency is the fitted concentration of half-maximal effect.
SMILES,Tau FP inhib,TRb-SRC2 inh,Tau fluor cs,TexasRed fluor,RGS12 GoLoco inh,Tau fibril ThT
COC(=O)C1=C(C)Nc2sc(C(N)=O)c(N)c2C1c1ccncc1 (stereo not drawn),0%,3%,4%,0%,0%,8%
C[N+]1(CC(=O)OCCCC2CCCCC2)CCCC1,7%,-6%,3%,-3%,10%,-4%
Cc1nn(C)cc1/C=C/C(=O)c1cccs1,-6%,17%,-4%,0%,8%,?
Cc1cc(NC(=S)Nc2cccnc2)ccc1Br,-12%,-3%,-22%,-1%,7%,4%
CCOC(=O)c1c(C)[nH]c2cc(Br)c(O)cc12,4%,-11%,-10%,-9%,7%,?
O=C1c2ccc(O)c(O)c2C(=O)c2c(O)ccc(O)c21,13µM*,25µM*,2.5µM*[quencher],45µM*[fluorescent],-25%,1.4µM*
N#Cc1nc(Cc2cccc3ccccc23)oc1NCC1CCCO1 (stereo not drawn),4%,0%,-14%,1%,10%,-13%
CC1(C)CC(=O)C2=C(C1)N(c1cccnc1)C(N)=C(C#N)C2c1cccs1 (stereo not drawn),?,-6%,-20%,-6%,29%,20µM*
COc1cc(/C=C2/C(C)=C(C#N)c3nc(N)c(C#N)c(C)c32)ccc1OCC(=O)O,?,-1%,?,27%,157%,14µM*
Cc1ccc(C(=O)/C=C/c2c[nH]c3ccccc23)cc1,-14%,-15%,14µM*[quencher],-5%,15%,?
COc1ccc(CCNc2nc(-c3ccc(OC)c(OC)c3)cc(C(F)(F)F)n2)cc1OC,-9%,7%,?,0%,/,?
CCN1C(=O)C(CC(=O)Nc2ccc(OC)cc2)N(Cc2cccnc2)C1=S (stereo not drawn),1%,-13%,4%,1%,8%,-3%
COc1ccc2[nH]c(-c3ccc(F)cc3F)cc(=O)c2c1,0%[81.3 µM],0%,1%[81.3 µM],4%,1%[88.7 µM],2%[81.4 µM]
S=c1nc2ccccc2c2nc(-c3ccccc3)[nH]n12,1%,2%,-16%,-3%,-11%,-12%
CC(C)(C)c1cc[n+](C2=C([O-])c3ccccc3C(=O)/C2=N\S(=O)(=O)c2cccs2)cc1,-9%,8%,?,-9%,22%,18µM*
Fc1ccc2[nH]c3c(c2c1)CN(C(=S)NCc1ccccc1)CC3,?,-8%,16µM*[quencher],-4%,-16%,?
O=C(NO)c1ccccc1,/,10%,/,-4%,28µM*,/
CCOC(=O)C1=C(O)/C(=C/c2cc(OC)c(O)c(OC)c2)SC1=Nc1ccc(OC)cc1,11%,0%,-8%,-5%,117%,?
COc1ccc2nc(Nc3ccccc3)sc2c1,11%,-1%,18µM*[quencher],-5%,4%,14µM*
CCCC(=O)NC(NC(=S)Nc1ccc(N=Nc2ccccc2)cc1)C(Cl)(Cl)Cl (stereo not drawn),?,2%,?,6%,-5%,14µM*
O=C1NCCN(Cc2cccc(Oc3ccccc3)c2)C1CC(=O)N1CCCCO1 (stereo not drawn),3%,2%[53 µM],-2%,-1%[53 µM],-4%,-6%
COc1ccc(CCn2c(N)c(C(=O)NCc3ccco3)c3nc4ccccc4nc32)cc1OC,32µM*,?,?,-8%,29%,18µM*
O=C(O)c1ccc(N/N=C/c2cn(Cc3ccccc3F)c3ccccc23)cc1,0%,-4%,?,-10%,5%,14µM*
Cc1ccc(S(=O)(=O)c2nc(C(C)(C)C)oc2N2CCOCC2)cc1,40µM*,-21%,-16%,-2%,-39%,?
O=C1CC(c2ccccc2)CC(O)=C1C=NCc1ccco1 (stereo not drawn),7%,-1%,12%,-3%,22%,-1%
SMILES,Tau FP inhib,TRb-SRC2 inh,Tau fluor cs,TexasRed fluor,RGS12 GoLoco inh,Tau fibril ThT
Cc1cccc2sc(NNC(=O)c3cc(=O)c4ccccc4o3)nc12,-8%,1%,?,-5%,12%,6.3µM*
O=C(NC1(O)C(=O)c2ccccc2C1=O)c1ccccc1,?,-28%,-19%,1%,3%,2.8µM*
COc1cc(/C=C2\SC(=Nc3ccc(O)cc3)NC2=O)cc(OC)c1O,4%,12%,-4%,-23%,37%,?
CCOc1ccc(NC(=S)Nc2ccc(OCC)cc2)cc1,11%,3%,-20%,0%,8%,?
COc1ccc(NS(=O)(=O)c2cc(Cl)ccc2Cl)cc1S(=O)(=O)N1CCCCC1,-7%,1%,-14%,0%,-1%,4%
O=C(/C=C\c1ccccc1)c1ccccc1O,-2%[11.6 µM],5%[11.2 µM],-1%[11.6 µM],1%[11.2 µM],/,-9%[11.5 µM]
CC(=O)c1ccc(-c2ccc(/C=C(/Sc3n[nH]c(C)n3)C(=O)O)o2)cc1,-5%,-7%,?,-11%,0%,1µM*
Nc1nonc1-c1nc2ccccc2n1CC(=O)N/N=C/c1ccc(-c2ccccc2C(=O)O)o1,-1%,-4%,7%,-2%,5%,10%
CCc1ccc(NC(=O)C2CCN(S(=O)(=O)c3c(C)noc3/C=C\c3ccc(OC)cc3)CC2)cc1,?,-7%,-8%,1%,/,5%
COC1=CC(=O)C=C(OC)C1=O,22µM*,11%,?,0%,20µM*,10µM*
COc1ccc(C2(O)CCN(C(=O)c3c(F)cccc3F)CC2)cc1,2%,0%,-2%,-3%,-2%,-6%
O=C1OCCN1C(=O)[C@H]1[C@H](c2ccc(F)cc2)C(c2ccc(F)cc2)=NN1c1ccccc1,-7%,2%,?,-4%,31%,1%
N/C(=N\OC(=O)c1ccc(Cl)c([N+](=O)[O-])c1)c1ccccn1,-7%,-1%,?,-5%,3%,8.9µM*
O=C(Cc1cccs1)Nc1nc(-c2ccccc2)cs1,?,5%,?,-2%,-4%,-10%
COc1ccc(-c2[nH]ncc2N=Nc2cc(C)cc(C)c2)cc1,?,-1%,?,-6%,-6%,?
O=C(C[n+]1ccc(C(=O)N/N=C/c2ccc(Cl)cc2Cl)cc1)c1ccccc1,10%,6%,?,1%,-3%,16µM*
COc1ccc(/C=N/NC(=O)c2cccc([N+](=O)[O-])c2)cc1OS(=O)(=O)c1ccccc1,-4%,-2%,14µM*[quencher],-1%,-2%,-13%
